Format in all cases: functional
For assay [1], the system named is Plasmodium falciparum. Description: GSK_TCMDC: Inhibition of Plasmodium falciparum 3D7 in whole red blood cells, using parasite LDH activity as an index of growth. Test compounds present at 2uM.
The subject of assay [2] is Plasmodium falciparum. Description: GSK_TCMDC: Inhibition of Plasmodium falciparum Dd2 in whole red blood cells, using parasite LDH activity as an index of growth. Test compounds present at 2uM.
The subject of assay [3] is HepG2. As to the kind of experiment: GSK_TCMDC: Percent inhibition of human HepG2 cell line. Test compounds present at 10uM.

Consider 32 molecules from ChEMBL document CHEMBL1157539, “Thousands of chemical starting points for antimalarial lead identification” (Nature, 2010).

As a reminder, the Inhibition is the drop in the measured response relative to a control, in per cent. High values mean strong suppression, low ones little suppression. On to `CCc1cc2c3c(N)nc(N)nc3ccc2n1CC`, for which the results for the Inhibition in assay [1], in assay [2] and in assay [3] were 93%, 0% and 62%, respectively.

Consider `Cc1nc(-c2cccc(Nc3nccc(NCC(O)c4ccc(C(F)(F)F)cc4)n3)c2)cs1` (stereo unspecified), for which the Inhibition in assay [1] was 100%; in assay [2] it was 99%; in assay [3], 33%.

For the molecule `CCOC(=O)NC1=NC(C)(C)N(OCCCOc2ccc(C)cc2C)C(NC(=O)OCC)=N1`, the Inhibition was determined as 95% in assay [1], 98% in assay [2] and 63% in assay [3].

`CN(C)CCC1CCN(CCS(=O)(=O)c2cccc(Nc3ncc(-c4cccc(F)c4)cn3)c2)CC1`: the Inhibition is listed as 96% in assay [1], 12% in assay [2] and 59% in assay [3].

Regarding `CN1CCN(Cc2ccc(-c3cc4nccc(Nc5ccc(Oc6ccccc6)cc5)c4cc3Cl)o2)CC1`, the values for the Inhibition in assay [1], in assay [2] and in assay [3] were 100%, 99% and 3%, respectively.

`CC1CN(c2cnn(Cc3cccc(NC(=O)Nc4ccc(-c5ccccc5)cc4)c3)c(=O)c2Cl)CC(C)N1.O=C(O)C(F)(F)F` (stereo unspecified): the Inhibition in assay [1] is given as 100%; in assay [2], 67%; in assay [3] it was 6%.

`Nc1cccc(CNCc2ccc(-c3ccc(-c4nc5ccccc5[nH]4)s3)cc2)c1.O=C(O)C(F)(F)F`: the values for the Inhibition in assay [1], in assay [2] and in assay [3] were 100%, 93% and 12%, respectively.

Take `CCOC(=O)NCC(=O)Nc1cccc(-c2cccc(-c3nc4cccc(C)c4[nH]3)c2)c1`: the Inhibition was 88% in assay [1], 35% in assay [2] and 14% in assay [3].

For the molecule `COc1ccccc1C1CCN(Cc2csc(NC(=O)c3ccc(-c4ccc(C(F)(F)F)cc4)cc3)n2)CC1`, the Inhibition in assay [1] worked out at 85%; in assay [2] it was 23%; in assay [3], 62%.

Take `CCOc1ccc(-c2nonc2NC(=O)c2ccc(OC)cc2)cc1OCC`: the Inhibition in assay [1] worked out at 98%; in assay [2] it was 77%; in assay [3], 0%.

`COc1ccc2nccc([C@@H](O)CN3CCC(NCc4nc5cc(F)c(F)cc5[nH]4)CC3)c2c1.O=C(O)C(=O)O`: the Inhibition stood at 96% in assay [1], 36% in assay [2] and 12% in assay [3].

`Cc1cccc(-c2ccc3c(c2)CC(NCc2cccc(-n4ccnc4)c2)C3)c1` (stereo unspecified): the Inhibition in assay [1] is on record as 100%; in assay [2] it was 49%; in assay [3] it was 11%.

For the molecule `Cl.O=S(=O)(Nc1cc2c(cc1O)CCN(C1CCC1)CC2)c1ccc(Oc2ccc(F)cc2)cc1`, the Inhibition in assay [1] is reported as 99%; in assay [2] it was 52%; in assay [3] it was 20%.

As for `CCc1ccc(CN2CCC(CNC(=O)c3cc(-c4cccc(C(F)(F)F)c4)cs3)C2)cc1.O=C(O)C(F)(F)F` (stereo unspecified), the Inhibition in assay [1] is 97%; in assay [2], 48%; in assay [3], 45%.

As to `C[C@@H](Nc1nc(NCc2ccccc2)c2sccc2n1)c1ccccc1`, the Inhibition in assay [1] worked out at 91%; in assay [2], 75%; in assay [3], 31%.

For the molecule `O=C(Nc1cccc(CN2CCN(Cc3ccc(O)cc3)CC2)c1)c1cc2ccccc2o1.O=C(O)C(F)(F)F`, the Inhibition was determined as 81% in assay [1], 12% in assay [2] and 8% in assay [3].

Take `Cc1cccc2c3c([nH]c12)C1(CCN(Cc2ccccc2)CC1)NC(C(=O)NCc1ccccc1)C3` (stereo unspecified): the Inhibition in assay [1] came to 81%; in assay [2] it was 8%; in assay [3], 0%.

Regarding `Cc1cccc2nc(-c3cccc(-c4ccc(NC(=O)NC(C)C)cc4)c3)[nH]c12`, the Inhibition in assay [1] came to 98%; in assay [2], 44%; in assay [3] it was 30%.

Turning to `Cc1cc(I)ccc1Nc1nc2nonc2nc1Nc1ccc(I)cc1C`, the Inhibition in assay [1] came out at 100%; in assay [2], 96%; in assay [3], 78%.

With `CN(CC(=O)Nc1cc(C(F)(F)F)ccc1-n1cncn1)Cc1nc2ccccc2s1`, the Inhibition stood at 87% in assay [1], 64% in assay [2] and 3% in assay [3].

As for `CCCCCN1C(=O)C(c2ccccc2)(c2ccccc2)N=C1N`, the figures for the Inhibition in assay [1], in assay [2] and in assay [3] were 97%, 68% and 18%, respectively.

Consider `O=C(C=Cc1ccc(Cl)c(Cl)c1)NCCCCCN1CCC(CCCNC(=O)/C=C/c2ccccc2)CC1`, for which the figures for the Inhibition in assay [1], in assay [2] and in assay [3] were 96%, 33% and 50%, respectively.

Regarding `O=[N+]([O-])c1ccc2nccnc2c1`, the Inhibition in assay [1] is reported as 97%; in assay [2] it was 0%; in assay [3] it was 0%.

As for `Cc1[nH]c(C)c(Cc2ccc(Oc3ccc(OC(F)(F)F)cc3)cc2)c(=O)c1Br`, the Inhibition in assay [1] was 96%; in assay [2], 87%; in assay [3], 29%.

Turning to `O=C(O)/C=C/c1cccc(F)c1F`, the Inhibition in assay [1] is 96%; in assay [2] it was 1%; in assay [3], 58%.

On to `CCCCCN1CCCC1CNS(=O)(=O)c1cccc(C(=O)Nc2cccc(C(F)(F)F)c2)c1.O=C(O)C(F)(F)F` (stereo unspecified), for which the Inhibition came to 96% in assay [1], 12% in assay [2] and 15% in assay [3].

On to `CCCCCCOc1ccc(C(=O)N[C@H]2CCN(CCCCCNC(=O)/C=C/c3ccc(Cl)c(Cl)c3)C2)cc1`, for which the Inhibition in assay [1] is on record as 99%; in assay [2] it was 25%; in assay [3], 10%.

For `O=C(NCc1ccc(Cl)c(Cl)c1)c1ccc(-c2nc3ccc(Cl)cc3[nH]2)cc1`, the Inhibition in assay [1] came to 96%; in assay [2], 22%; in assay [3], 20%.

`Clc1cc(Cl)c2c(c1)C(NCCCNc1nc3ccccc3[nH]1)CCO2` (stereo unspecified): the results for the Inhibition in assay [1], in assay [2] and in assay [3] were 100%, 31% and 28%, respectively.

In the case of `CC(=NNC(S)=NCCc1ccccc1)c1ccccn1`, the results for the Inhibition in assay [1], in assay [2] and in assay [3] were 100%, 99% and 73%, respectively.

In the case of `Clc1ccccc1CN1CCC(NCc2cccc(-n3ccnc3)c2)CC1.O=C(O)C(F)(F)F`, the Inhibition stood at 100% in assay [1], 43% in assay [2] and 6% in assay [3].

`CS(=O)(=O)c1ccc(-c2cnc(N)c(-c3cccc(CO)c3)c2)cc1`: the Inhibition in assay [1] turned out to be 98%; in assay [2], 51%; in assay [3], 0%.
